{"source": "PubChem BioAssay AID680", "about": "(PCMD, 2007)", "note": "Screen size: about 62,000 compounds; about 120 (0.19%) were called active. Rule as the data show it: active = inhibition above about 20% (passing the limit was not always enough); inactive = the rest. The list comes from a sample in which actives are over-represented; it also holds similar structures and randomly drawn compounds."}
{"target": "Coagulation factor XI (Homo sapiens) (UniProt P03951)", "sequence (P03951 19-387 limits assumed)": "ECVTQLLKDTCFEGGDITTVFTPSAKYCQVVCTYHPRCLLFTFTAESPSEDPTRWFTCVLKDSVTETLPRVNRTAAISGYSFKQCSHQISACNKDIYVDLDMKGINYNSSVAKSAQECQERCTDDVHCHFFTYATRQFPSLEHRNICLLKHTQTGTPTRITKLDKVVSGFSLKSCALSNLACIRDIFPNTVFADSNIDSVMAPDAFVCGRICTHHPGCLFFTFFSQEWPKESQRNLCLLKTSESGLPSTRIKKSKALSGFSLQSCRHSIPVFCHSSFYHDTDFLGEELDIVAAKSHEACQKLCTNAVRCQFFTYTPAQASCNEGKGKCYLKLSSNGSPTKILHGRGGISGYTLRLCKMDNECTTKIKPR", "sequence (P03951 388-625 limits assumed)": "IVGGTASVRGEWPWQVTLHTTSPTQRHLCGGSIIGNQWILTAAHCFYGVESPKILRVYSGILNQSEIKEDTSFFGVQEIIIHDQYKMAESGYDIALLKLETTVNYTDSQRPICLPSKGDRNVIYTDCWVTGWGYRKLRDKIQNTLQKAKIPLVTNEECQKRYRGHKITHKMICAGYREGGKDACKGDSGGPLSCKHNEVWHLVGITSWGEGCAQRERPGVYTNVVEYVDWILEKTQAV", "test": "FXIa protease inhibitors in compound pools, primary screen, biochemical, 10-compound mixtures (AID 680);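 also: each value is inhibition by a whole ten-compound pool holding the compound; 0% = enzyme with no mixture and 100% = wells lacking enzyme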", "conditions": "purified FXIa, fluorogenic substrate, pooled mixtures; at 5 µM; stronger effect = higher value"}
{"molecule": "O=C(NCc1ccc2c(c1)OCO2)c1cc2c(s1)CS(=O)(=O)C2", "inhibition": "1.71% (inactive)"}
{"molecule": "O=C1CC2(CCCCC2)Oc2ccc(OCC(=O)N3CCOCC3)cc21", "inhibition": "4.52% (inactive)"}
{"molecule": "COC(=O)c1c(NC(=O)c2cccs2)sc2c1CCCC2", "inhibition": "5.01% (inactive)"}
{"molecule": "Cc1ccc(S(=O)(=O)N2CCCC2C(=O)NCc2ccco2)cc1", "note": "(configuration not stated)", "inhibition": "3.07% (inactive)"}
{"molecule": "Cc1ccc2nc(-c3ccc(SCC(=O)Nc4cc(C)on4)nc3)[nH]c2c1", "inhibition": "-9.14% (inactive)"}
{"molecule": "O=C(Nc1ccn(Cc2ccc(F)cc2)n1)c1ccncc1", "inhibition": "1.2% (inactive)"}
{"molecule": "C=C(C)COc1ccc(-c2n[nH]c(C)c2-c2ccccc2)c(O)c1", "inhibition": "6.11% (inactive)"}
{"molecule": "CCCCN(C)C(=O)C1CCN(Cc2ccccn2)CC1", "inhibition": "-2.55% (inactive)"}
{"molecule": "CCOC(=O)CSc1nnc(CNC(=O)Cc2ccccc2)n1-c1ccccc1OC", "inhibition": "13.1% (inactive)"}
{"molecule": "COc1ccc(-c2nnc(SC(C)C#N)o2)cc1", "note": "(configuration not stated)", "inhibition": "-13.7% (inactive)"}
{"molecule": "COc1ccc(CCN2C(=O)c3[nH]nc(-c4ccccc4O)c3C2c2ccc(C)cc2)cc1OC", "note": "(configuration not stated)", "inhibition": "8.98% (inactive)"}
{"molecule": "O=C(CSc1nnc(-c2cccs2)n1-c1ccccc1)N1CCN(C(=O)c2ccco2)CC1", "inhibition": "-14.5% (inactive)"}
{"molecule": "COc1ccccc1CNC(=O)CCCn1c(=O)c2ccccc2n(CC(=O)NC2CCCC2)c1=O", "inhibition": "0.555% (inactive)"}
{"molecule": "COc1ccc(S(=O)(=O)N2CCCC(C(=O)N3CCN(C)CC3)C2)cc1C", "note": "(configuration not stated)", "inhibition": "8.05% (inactive)"}
{"molecule": "Cc1cccc(NC(=O)C2CCCN2S(=O)(=O)c2ccc(F)cc2)c1C", "note": "(configuration not stated)", "inhibition": "23.4% (active)"}
{"molecule": "COC(=O)c1cc(NC2c3ccccc3C(=O)N2c2ccc(Cl)cn2)cc(C(=O)OC)c1", "note": "(configuration not stated)", "inhibition": "3.54% (inactive)"}
{"molecule": "CN(Cc1ccccc1)Cc1ccccc1F", "inhibition": "11% (inactive)"}
{"molecule": "O=C(CSc1nnc(-c2ccco2)o1)NCC(=O)c1ccccc1", "inhibition": "10.1% (inactive)"}
{"molecule": "CCOC(=O)c1c(C)nc(-c2ccccc2)nc1NC(=O)C(C)C", "inhibition": "5.54% (inactive)"}
{"molecule": "O=c1c2ccccc2nnn1CSc1nc2sc3c(c2c(=O)n1CC1CCCO1)CCC3", "note": "(configuration not stated)", "inhibition": "0.04% (inactive)"}
{"molecule": "COc1ccc(C2N=C(N)N=C(N)N2c2ccccc2)cc1OC", "note": "(configuration not stated)", "inhibition": "1.53% (inactive)"}
{"molecule": "N#CCCn1ncc2ccccc21", "inhibition": "-0.96% (inactive)"}
{"molecule": "CN(C)CCCNC(=O)c1ccc2[nH]c3ccccc3c2c1", "inhibition": "3.52% (inactive)"}
{"molecule": "CCOC(=O)c1ccc(-n2c(C)nc3c(cnn3-c3ccccc3C)c2=O)cc1", "inhibition": "-0.685% (inactive)"}
{"molecule": "CCc1ccccc1NC1c2ccccc2C(=O)N1c1cccnc1", "note": "(configuration not stated)", "inhibition": "-0.145% (inactive)"}
{"molecule": "CCCCCCC(=O)N(O)C1CC(=O)N(c2ccccc2)C1=O", "note": "(configuration not stated)", "inhibition": "1.64% (inactive)"}
{"molecule": "N=c1c2c3c(sc2ncn1CCCN1CCOCC1)CCCCC3", "inhibition": "42.3% (inactive)"}
{"molecule": "CN(C(=O)c1ccno1)c1nnc(-c2cccnc2)s1", "inhibition": "0.72% (inactive)"}
{"molecule": "CCOC(=O)N1CCN(C(=O)CSc2nnc(-c3c[nH]c4ccccc34)n2CCOC)CC1", "inhibition": "6.18% (inactive)"}
{"molecule": "CC(C)(C)c1csc(NC2=NS(=O)(=O)c3ccccc32)n1", "inhibition": "0.915% (inactive)"}
{"molecule": "CCc1c(C)n([O-])c2c([n+]1=O)CCCCC2", "inhibition": "5.37% (inactive)"}
{"molecule": "CCOC(=O)N1CCC(Nc2c(NCCCN3CCN(c4ccc(OC)cc4)CC3)c(=O)c2=O)CC1", "inhibition": "12.6% (inactive)"}
{"molecule": "CCOC(=O)c1sc(/N=C/Nc2nc(C)c(C(=O)OCC)s2)nc1C", "inhibition": "5.51% (inactive)"}
{"molecule": "Cc1cccc(Cn2c(N3CCN(c4ccccc4)CC3)nc3c2c(=O)n(C)c(=O)n3C)c1", "inhibition": "-1.79% (inactive)"}
{"molecule": "COc1ccc(CSc2nc(N3CCOCC3)c3c(c2C#N)CC(C)(C)OC3)cc1", "inhibition": "-0.245% (inactive)"}
{"molecule": "Cc1oc(-c2cccc(Cl)c2)[n+]([O-])c1C", "inhibition": "1.39% (inactive)"}
{"molecule": "CCOC(=O)Cn1c(N)c(C(=O)OC)sc1=S", "inhibition": "-0.995% (inactive)"}
{"molecule": "CN(CCCC(=O)Nc1nccs1)S(=O)(=O)c1ccc(Cl)cc1", "inhibition": "2.62% (inactive)"}
{"molecule": "Cc1cc(NC(=O)CCC(=O)N(c2ccccc2)C(C(=O)NC2CCCC2)c2ccncc2)no1", "note": "(configuration not stated)", "inhibition": "10% (inactive)"}
{"molecule": "O=C(OC(C(=O)NC1CCCC1)c1ccc(F)cc1)c1ccno1", "note": "(configuration not stated)", "inhibition": "7.23% (inactive)"}
{"molecule": "CCOC(=O)C(CC)Sc1ncnc2c1nnn2-c1ccc(F)cc1", "note": "(configuration not stated)", "inhibition": "14% (inactive)"}
{"molecule": "O=C(c1ccccc1)c1ccc(OC(=O)N2CCCC2)cc1", "inhibition": "5.6% (inactive)"}
{"molecule": "COc1ccc(Cc2nnc(NS(=O)(=O)Cc3ccccc3)s2)cc1", "inhibition": "10.4% (inactive)"}
{"molecule": "Cc1nc2nc[nH]n2c(=O)c1NC(=O)c1cccc(OCC(C)C)c1", "inhibition": "8.27% (inactive)"}
{"molecule": "CCC(=O)Nc1ccc(C(=O)CSc2nnc(CNc3ccc(Cl)cc3)o2)cc1OC", "inhibition": "1.04% (inactive)"}
{"molecule": "O=C(CSC1=Nc2ccccc2C2=NC(c3ccccc3)C(=O)N12)NCC1CCCO1", "note": "(configuration not stated)", "inhibition": "2.26% (inactive)"}
{"molecule": "CC(C)(C)c1ccc(C(=O)NCCC(=O)NCc2ccco2)cc1", "inhibition": "3.48% (inactive)"}
{"molecule": "Brc1cccc(-c2nnc3n2CCC3)c1", "inhibition": "2.48% (inactive)"}
{"molecule": "COc1ccc(N2CCN(C(=O)CSc3nnc4ncccn34)CC2)cc1", "inhibition": "3.9% (inactive)"}
{"molecule": "O=C(c1cccc(C(=O)N2CCN(c3ccc(F)cc3)CC2)c1)N1CCN(c2ccc(F)cc2)CC1", "inhibition": "0.53% (inactive)"}
{"molecule": "C=CCNC(=O)C12CC3CC(C1)CC(C(=O)NCC=C)(C3)C2", "inhibition": "4.77% (inactive)"}
{"molecule": "O=C1OC(NC(=O)c2ccccc2)C(N2CCOCC2)=C1Cl", "note": "(configuration not stated)", "inhibition": "1.5% (inactive)"}
{"molecule": "CCc1ccccc1N(CC(=O)N1CCN(c2ccccc2F)CC1)S(C)(=O)=O", "inhibition": "9.44% (inactive)"}
{"molecule": "Cc1nonc1OCCn1nnnc1N", "inhibition": "-1.41% (inactive)"}
{"molecule": "CCOC(=O)C(C(=O)OCC)C(C#N)c1ccccc1", "note": "(configuration not stated)", "inhibition": "3.99% (inactive)"}
{"molecule": "COc1ccccc1-c1cc(C(=O)N2CCCCC2)no1", "inhibition": "3.06% (inactive)"}
{"molecule": "O=S(=O)(c1cccc(-c2nnc(SC(F)F)n2-c2ccccc2)c1)N1CCCCC1", "inhibition": "6.38% (inactive)"}
{"molecule": "CC(C)c1nnc(NC(=O)C2CCCN2S(=O)(=O)c2ccc(Cl)cc2)s1", "note": "(configuration not stated)", "inhibition": "9.37% (inactive)"}
{"molecule": "COC(=O)C1=C(C)NC2=C(C(=O)c3ccccc32)C1c1ccc(-c2ccc(C(=O)O)cc2)o1", "note": "(configuration not stated)", "inhibition": "8.48% (inactive)"}
{"molecule": "CCC(=NC1CC(C)(C)NC(C)(C)C1)C1=C(O)CC(C)(C)CC1=O", "inhibition": "-8.62% (inactive)"}
{"molecule": "O=C(CSc1nnc(-c2ccncc2)n1C1CCCCC1)Nc1ccccc1", "inhibition": "8.47% (inactive)"}
{"molecule": "CCNC(=O)CCc1nc(-c2ccc(C(C)(C)C)cc2)no1", "inhibition": "-1.14% (inactive)"}
